Source: PubChem BioAssay (The Scripps Research Institute Molecular Screening Center)
LYPLA1 inh = counter-screen for PME1 inhibitors: inhibitors of human LYPLA1; inhibition, % at 5.9 µM; O75608; recombinant LYPLA1, FP-Rh probe fluorescence polarization; AID 2174; 320,000 tested, 0.16% active;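 active = inhibition above the mean of all tested compounds plus 3 SD, set per campaign, cut at about 14% in these data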;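 also: inhibitors block serine hydrolase probe labeling of LYPLA1 so polarization falls; 0% = enzyme with DMSO and 100% = wells lacking LYPLA1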
Fam108B inh = blocks mouse Fam108B hydrolase in RBBP9 counter-screen; recombinant Fam108B, FP-Rh probe fluorescence polarization; inhibition, % at 9.51 µM; AID 1947; 300,000 tested, 0.33% active;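 active = inhibition above the screen mean inhibition plus 3 SD, computed separately per campaign, cut at about 18% in these data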;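 also: inhibitors lower polarization as less probe binds the enzyme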
PME-1 primary = blocks human protein phosphatase methylesterase 1 | Q9Y570 | recombinant PME-1, FP-Rh probe fluorescence polarization | inhibition, % at 5.9 µM | 320,000 tested, 0.53% active;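 active = inhibition above the campaign mean of all compounds plus 3 SD, cut at about 26% in these data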;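 also: competitive labeling of PME-1 active site by serine hydrolase directed probe; 0% = PME-1 with DMSO and 100% = wells lacking PME-1 enzyme; inhibitors block probe labeling so polarization falls and inhibition rises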
Target sequence (Q9Y570 whole entry, looked up): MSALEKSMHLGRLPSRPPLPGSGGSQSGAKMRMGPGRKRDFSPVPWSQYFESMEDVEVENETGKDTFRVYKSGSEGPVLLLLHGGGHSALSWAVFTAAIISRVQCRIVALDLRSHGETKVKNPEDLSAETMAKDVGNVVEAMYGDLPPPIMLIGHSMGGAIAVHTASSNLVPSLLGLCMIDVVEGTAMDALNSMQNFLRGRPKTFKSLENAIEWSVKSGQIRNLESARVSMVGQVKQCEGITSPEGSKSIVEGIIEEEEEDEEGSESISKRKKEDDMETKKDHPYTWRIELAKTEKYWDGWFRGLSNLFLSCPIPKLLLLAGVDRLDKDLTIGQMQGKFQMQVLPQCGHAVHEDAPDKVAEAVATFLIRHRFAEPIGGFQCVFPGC
PP1 inh = counter-screen for PP5 inhibitors: inhibitors of human PP1-alpha; 320,000 tested, 0.9% active; P62136; purified PP1alpha, OMFP fluorescence; inhibition, % at 6.7 µM; AID 2235;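 active = inhibition above the mean inhibition of all tested compounds plus 3 SD, computed separately for each screening campaign, cut at about 15% in these data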
LYPLA2 inh = counter-screen for PME1 inhibitors: inhibitors of human LYPLA2; inhibition, % at 5.9 µM; O95372; AID 2177; 320,000 tested, 0.38% active; recombinant LYPLA2, FP-Rh probe fluorescence polarization;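 active = inhibition above the screen-wide mean plus 3 SD, limit set per campaign, cut at about 26% in these data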;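 also: 0% = LYPLA2 with DMSO and 100% = wells lacking LYPLA2 enzyme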
Target sequence (O95372 whole entry, looked up): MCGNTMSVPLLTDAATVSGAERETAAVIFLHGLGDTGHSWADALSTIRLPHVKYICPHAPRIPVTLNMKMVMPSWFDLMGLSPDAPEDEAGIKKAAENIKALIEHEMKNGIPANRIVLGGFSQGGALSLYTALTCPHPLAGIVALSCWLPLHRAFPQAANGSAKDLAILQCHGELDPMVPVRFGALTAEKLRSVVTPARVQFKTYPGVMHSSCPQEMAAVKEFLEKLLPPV
PP5 inh = inhibitors of human protein phosphatase 5 (PP5). P53041. purified PP5c, OMFP substrate fluorescence. inhibition, % at 6.7 µM. 320,000 tested, 0.18% active;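 active = inhibition above the campaign's mean inhibition across all tested compounds plus 3 SD, cut at about 9.5% in these data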;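 also: 0% = DMSO only and 100% = 100 µM cantharidin control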
The depositor's hits bear a star. The list is not random: actives were taken first. Their share in the collection is about 1.8%.

Screening Cc1c(OCC(=O)N[C@@H](Cc2ccccc2)C(=O)O)ccc2c1oc(=O)c1ccccc12 returned LYPLA1 inh -3, Fam108B inh -11, PME-1 primary -1, PP1 inh 15*, LYPLA2 inh -4 and PP5 inh 3.
Screening Oc1c(Cl)cc(Cl)cc1CNn1cnnc1 returned LYPLA1 inh -5, Fam108B inh 0, PME-1 primary -9, PP1 inh -1, LYPLA2 inh -3 and PP5 inh -2.
For COc1cc(OC)cc(C(=O)Nc2nnc(Cc3ccc(OC)c(OC)c3)s2)c1 the results were LYPLA1 inh 0, Fam108B inh -2, PME-1 primary -3, PP1 inh 0, LYPLA2 inh 0 and PP5 inh 2.
Screening CCc1nc(Nc2ccc3c(c2)OCO3)c2oc3ccccc3c2n1 returned LYPLA1 inh 5, Fam108B inh 3, PME-1 primary 31*, PP1 inh 4, LYPLA2 inh 8 and PP5 inh 7.
Screening Cc1ccc(NC(=O)CN2CCN(S(=O)(=O)c3ccc(F)cc3)CC2)cc1C returned LYPLA1 inh -1, PME-1 primary 1, PP1 inh -2, LYPLA2 inh -2 and PP5 inh 4.
`CC(=O)Nc1ccc(Nc2nc(C)c([N+](=O)[O-])c(Nc3ccccc3)n2)cc1` gave LYPLA1 inh 0, Fam108B inh 12, PME-1 primary 30*, PP1 inh 3, LYPLA2 inh 11 and PP5 inh 5.
Screening COCCNC(=O)C1Nc2ccc(C(F)(F)F)cc2C2C=CCC12 (stereo unspecified) returned LYPLA1 inh 1, Fam108B inh 2, PME-1 primary 4, PP1 inh 0, LYPLA2 inh 0 and PP5 inh 1.
CC1CCCCC1NC(=O)COc1ncnc2sccc12 (stereo unspecified) was read as LYPLA1 inh -4, PME-1 primary -1, PP1 inh -2, LYPLA2 inh -5 and PP5 inh 0.
`Cc1nn(-c2ccccn2)c2c1C(c1c(F)cccc1Cl)C1=C(N2)c2ccccc2C1=O` (stereo unspecified) gave LYPLA1 inh 2, Fam108B inh 0, PME-1 primary 2, PP1 inh 17*, LYPLA2 inh 4 and PP5 inh 3.
Screening COc1ccc(-c2cnnc(N/N=C/c3ccc(O)c(O)c3)n2)cc1 returned LYPLA1 inh -8, Fam108B inh 12, PME-1 primary 29*, PP1 inh 0, LYPLA2 inh -15 and PP5 inh 3.
For O=C(Nc1ccccc1F)Nc1ccccc1F the results were LYPLA1 inh -5, Fam108B inh -2, PME-1 primary -1, PP1 inh -8, LYPLA2 inh -3 and PP5 inh 4.
`CCOc1ncccc1C(=O)N1CCN(c2cc(Cl)ccc2C)CC1` gave LYPLA1 inh -1, Fam108B inh 2, PME-1 primary -1, PP1 inh -3, LYPLA2 inh 28* and PP5 inh 0.
O=C(O)c1cccc2c(-c3ccccc3)c(-c3ccccc3)[nH]c12 was read as LYPLA1 inh 6, Fam108B inh 6, PME-1 primary 8, PP1 inh 15*, LYPLA2 inh 10 and PP5 inh 2.
Screening COc1ccc(NC(=O)Nc2nnc(CC(=O)NCc3ccccc3)s2)cc1 returned LYPLA1 inh -2, Fam108B inh -5, PME-1 primary -5, PP1 inh 16*, LYPLA2 inh -8 and PP5 inh 5.
`S=c1[nH]c(-c2ccccc2)cn1/N=C/c1cccc2ccccc12` gave LYPLA1 inh -8, Fam108B inh 17, PME-1 primary 28*, PP1 inh -7, LYPLA2 inh -1 and PP5 inh -5.
`C#Cc1ccc([C@@H]2C=C(C(=O)N3CCOCC3)O[C@H](OCc3ccc(CO)cc3)C2)cc1` gave LYPLA1 inh -1, Fam108B inh -3, PME-1 primary 1, PP1 inh 0, LYPLA2 inh -5 and PP5 inh -1.
For CC(C)c1nnc(NC(=O)CCC(=O)N2CCC(Cc3ccccc3)CC2)s1 the results were LYPLA1 inh 1, Fam108B inh -2, PME-1 primary 0, PP1 inh -4, LYPLA2 inh 5 and PP5 inh 2.
`COc1c(-c2ccc(O)cc2)oc2cc(O)cc(O)c2c1=O` gave LYPLA1 inh 1, Fam108B inh 3, PME-1 primary -2, PP1 inh 7, LYPLA2 inh 7 and PP5 inh 3.
Screening COc1ccc(OC)c(-n2c(C)cc(C=O)c2C)c1 returned LYPLA1 inh 3, Fam108B inh 5, PME-1 primary 4, PP1 inh -1, LYPLA2 inh 5 and PP5 inh 2.
`N=C(N)SCc1ccc(Cl)cc1Cl` gave LYPLA1 inh -5, Fam108B inh -1, PME-1 primary -3, PP1 inh 15*, LYPLA2 inh -1 and PP5 inh 1.
For O=C(Nc1ccc2c(c1)C(=O)OC2)c1ccccc1Cl the results were LYPLA1 inh -2, Fam108B inh -5, PME-1 primary -3, PP1 inh -2, LYPLA2 inh -5 and PP5 inh -7.
Screening COc1ccc(/C=N/NC(=O)c2nc(-c3ccccc3)n(-c3ccccc3)n2)c(O)c1 returned LYPLA1 inh -7, Fam108B inh -2, PME-1 primary -17, PP1 inh 16*, LYPLA2 inh -2 and PP5 inh 0.
For COc1ccc(CCNC(=O)CCNC(=O)c2ccc([N+](=O)[O-])cc2)cc1 the results were LYPLA1 inh 0, Fam108B inh 2, PME-1 primary 0, PP1 inh -2, LYPLA2 inh 4 and PP5 inh 2.
Screening C=CCN1C(=O)c2ccc(C(=O)NCCc3ccc(F)cc3)cc2C1=O returned LYPLA1 inh -2, Fam108B inh 1, PME-1 primary 0, PP1 inh -2, LYPLA2 inh 11 and PP5 inh 1.
For COc1ccc(NC(=O)CSc2ccc3c4c(cccc24)C(=O)c2ccccc2-3)cc1 the results were LYPLA1 inh -3, Fam108B inh -1, PME-1 primary 6, PP1 inh 4, LYPLA2 inh -4 and PP5 inh 0.
Screening COc1ccc(C2c3c(-c4cc(Cl)c(C)cc4O)n[nH]c3C(=O)N2Cc2cccnc2)cc1OC (stereo unspecified) returned LYPLA1 inh -8, Fam108B inh 3, PME-1 primary 10, PP1 inh 15*, LYPLA2 inh 2 and PP5 inh 4.
